Bioassay records from PubChem.
ADAM10 inh: ADAM10 inhibition, QFRET primary screen; inhibition, % at 7 µM; 0.62% of 370,000 active; AID 720582; recombinant ADAM10, EDANS/DABCYL FRET peptide cleavage, 3 h; O14672;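 active = inhibition above a per-campaign cutoff equal to the mean of compounds falling between control-based bounds plus 3 SD, cut at about 20% in these data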
Target sequence (O14672 214-748 limits assumed): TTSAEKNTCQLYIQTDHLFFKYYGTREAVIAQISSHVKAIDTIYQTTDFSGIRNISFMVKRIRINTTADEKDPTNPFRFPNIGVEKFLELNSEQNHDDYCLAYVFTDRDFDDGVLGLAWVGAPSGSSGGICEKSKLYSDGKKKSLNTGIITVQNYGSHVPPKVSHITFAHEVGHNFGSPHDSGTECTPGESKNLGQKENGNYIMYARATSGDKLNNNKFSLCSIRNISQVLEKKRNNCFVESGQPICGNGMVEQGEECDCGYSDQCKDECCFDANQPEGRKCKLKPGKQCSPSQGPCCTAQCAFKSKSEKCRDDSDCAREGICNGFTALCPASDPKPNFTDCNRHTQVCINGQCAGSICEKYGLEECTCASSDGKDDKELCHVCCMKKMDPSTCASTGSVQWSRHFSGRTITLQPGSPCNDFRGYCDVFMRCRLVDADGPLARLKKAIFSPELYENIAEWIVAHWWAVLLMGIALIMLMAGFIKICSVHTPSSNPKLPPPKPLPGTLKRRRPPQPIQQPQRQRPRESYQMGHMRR
ADAM17 inh: inhibits human ADAM17; 0.83% of 370,000 active; recombinant ADAM17, EDANS/DABCYL FRET peptide cleavage; P78536; inhibition, % at 6.95 µM; AID 720648;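 active = inhibition above the mean of compounds lying between control limits plus 3 SD, set per campaign, cut at about 8.5% in these data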
sPLA2-III inh: Inhibits HGIII-sPLA2 liposome hydrolysis, primary screen. QFRET BODIPY PC-A2 liposome hydrolysis, fluorescence. 0.56% of 370,000 active. inhibition, % at 12.2 µM. Q9NZ20. AID 743126;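 active = inhibition above mean plus 3 SD of compounds lying within the high and low control bounds, cut at about 19% in these data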
GRIN3A LBD mod: NR3A (human) ligand-binding domain modulation; Tm shift relative to glycine control, % at 25 µM; 2.5% of 340,000 active; NR3A LBD differential scanning fluorimetry, Tm shift; 0% = protein alone, 100% = glycine-bound protein;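 active = melting temperature shift of at least 10% of the positive control shift, at one fixed dose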
FAS TE block: blocks the thioesterase domain of human fatty acid synthase | P49327 | recombinant FAS-TE, OMFH fluorogenic substrate, fluorescence endpoint | inhibition, % at 15 µM | 0.67% of 360,000 active;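 active = compounds whose normalised, plate-corrected inhibition of enzyme fluorescence in the single-dose primary screen is 50% or more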
A number is an active result; i = inactive; nt = no result given. This is a sample that favours compounds with a hit; in the whole collection about 4.3% have one here.

SMILES | ADAM10 inh | ADAM17 inh | sPLA2-III inh | GRIN3A LBD mod | FAS TE block
CC(=O)Nc1ccc(S(=O)(=O)Nc2cccc(C(=O)NC(C)(C)C)c2)cc1 | i | i | i | 12.5 | i
COC(=O)[C@]12C[C@H](CC(=O)NCc3cccc4ccccc34)C(=O)N(CCC3=CCCCC3)C1=C[C@H](C(C)C)O[C@@H]2C1CC1 | i | i | i | nt | nt
CC(C)NC(=S)N/N=C/c1ccccc1[N+](=O)[O-] | i | i | i | i | i
O=C(N/N=C/C(Cl)=C\c1ccccc1)c1cccs1 | i | i | i | 13 | i
O=C(Nc1ccc(Cl)c(S(=O)(=O)Nc2ccccc2Cl)c1)c1cccs1 | i | i | i | 31 | i
Cc1cc(NCCN2CCOCC2)n2nc(C)c(-c3ccccc3)c2n1 | i | i | i | i | i
O/C(=C\c1nc2ccccc2nc1/C=C(\O)c1ccccc1)c1ccccc1 | nt | nt | nt | 22.4 | i
CC(C)C[C@H](NC(=O)c1nc[nH]c1C(=O)N1CCc2ccccc2C1)C(=O)OCc1ccccc1 | i | i | i | i | i
c1ccc(Cn2ccc3ccc(-c4ccc5ccn(Cc6cccc(-c7cccs7)c6)c5c4)cc32)cc1 | i | i | i | nt | nt
COc1ccc(NC(=O)CSc2nncn2N)c(OC)c1 | i | i | i | i | i
Cc1ccc(NC(=O)Nc2ccc3c(c2)OCO3)c(Br)c1 | i | i | i | 19 | i
O=C(Nc1cc(S(=O)(=O)Nc2ccccc2Cl)ccc1O)c1cc2c(s1)CCCC2 | i | i | i | 12 | i
CCOc1ccccc1C(=O)Nc1cc(Cl)ccc1O | i | i | i | 16 | i
COc1ccc(C(=O)Nc2ccc(C)cc2C(=O)c2ccccc2)cc1 | i | i | i | i | i
CNS(=O)(=O)c1cccc(C(=O)OCC(=O)N2c3ccccc3CC2C)c1 (configuration not stated) | i | i | i | 14 | i
CC(=O)c1ccc(NC(=S)Nc2ccc(Br)c(Cl)c2)cc1 | i | i | i | 29 | i
Cc1ccc2nc(-c3ccc(NC(=O)CN(c4ccccc4C)S(C)(=O)=O)cc3)sc2c1 | i | i | i | 15.0 | i
CC(=O)Nc1ccc(NC(=O)c2ccc(COc3ccccc3Br)o2)cc1 | i | i | i | 22.9 | i
O=C(Nc1ccc2c(c1)OCO2)N1CCN(c2ccccc2Cl)CC1 | i | i | i | 27 | i
O=C(Nc1ccc(Br)cc1)c1cccc(N2C(=O)CCC2=O)c1 | i | i | i | 14.1 | i
Cc1cccnc1Nc1nc(-c2ccc(O)c(O)c2)cs1 | i | i | i | 28 | i
CCOCCn1ccc2c(OCC(=O)Nc3cc(OC)ccc3OC)cccc2c1=O | i | i | i | 11 | i
COc1cc(NC(=O)c2nccnc2N)cc(C(=O)Nc2cccc(C(F)(F)F)c2)c1 | i | i | i | i | i
CNC(=O)CC1C(=O)N(Cc2ccccc2)C(=S)N1NC(=O)c1cccc(F)c1 (configuration not stated) | i | i | i | 14 | i
COc1ccc(S[C@]2(C(=O)N3CCN(C(C)=O)CC3)CC(=O)N(S(=O)(=O)c3ccc(F)cc3)[C@@H]2c2ccc(OC)cc2)cc1 | i | i | i | nt | nt
SMILES | ADAM10 inh | ADAM17 inh | sPLA2-III inh | GRIN3A LBD mod | FAS TE block
CN(Cc1ccccc1)C(=O)c1ccc(Nc2nc(C(N)Cc3ccccc3)cs2)nc1 (configuration not stated) | i | i | i | nt | i
COc1ccc(N=C(N)NC(=O)OCc2ccccc2)cc1 | i | i | i | nt | nt
O=C(NNC(=O)c1cccnc1SCc1cccc([N+](=O)[O-])c1)c1ccccn1 | i | i | i | 18 | i
CC(=O)Nc1ccc(Nc2nc3ccccc3nc2NS(=O)(=O)c2ccc(Cl)c([N+](=O)[O-])c2)cc1 | i | i | i | 24 | i
COc1cccc(OC)c1NC(=O)OC1CCC12CCC(c1ccccc1)CC2 (configuration not stated) | i | i | i | nt | nt
CC(C)(C)OC(=O)n1cc(-c2ccccc2)c2c(-c3ccccc3)c(O)ccc21 | i | i | i | nt | nt
CC1=NN(c2cccc(Cl)c2)C(=O)C1 | i | i | i | 11.4 | i
O=[N+]([O-])c1ccc(N/N=C/c2ccc[nH]2)cc1 | i | i | i | 25 | i
Cc1ccc(-c2csc(NC(=O)/C=C/c3cccs3)n2)cc1C | i | i | i | 19 | i
COc1ccc(C2CC(c3ccccc3)=NN2c2ccc(S(N)(=O)=O)cc2)cc1 (configuration not stated) | i | i | i | i | i
CCCCCn1c(CN2CCN(c3cc(Cl)ccc3C)CC2)nc2c1c(=O)[nH]c(=O)n2C | i | i | i | 24 | i
Cc1ccc(NC(=O)CNC(=O)c2cccs2)cc1S(=O)(=O)Nc1ccc(Cl)cc1 | i | i | i | 12 | i
COC(=O)C1=C(C)N(Cc2ccccc2C(F)(F)F)C(=NCc2ccc(OC)cc2)NC1CCc1ccccc1 (configuration not stated) | i | i | i | nt | nt
COc1ccc(C(C2C(=O)CC(C)(C)CC2=O)C2C(=O)CC(C)(C)CC2=O)cc1COCC(F)(F)F | i | i | i | 13 | i
COc1ccc(/C=C/C(Cc2cccc(C(C)=O)c2)c2ccc(C)cc2)cc1 (configuration not stated) | i | i | i | nt | nt
COc1ccc(CNc2cc([N+](=O)[O-])ccc2OC)cc1 | i | i | i | i | i
CCN(C(=O)COC(=O)c1cc([N+](=O)[O-])ccc1N1CCOCC1)C1CCS(=O)(=O)C1 (configuration not stated) | i | i | i | i | i
Cn1c2ccccc2c(=O)c2cc(C#CC3=CCCCC3)ccc21 | i | i | i | i | i
Cc1cc(C)n(CC(=O)c2ccc(Br)cc2)c(=O)c1C#N | i | i | i | i | i
N#CCC(=O)Nc1ccc(C(=O)NNC(=S)NC2CCCCC2)cc1 | i | i | i | 29.2 | i
COc1cccc(/C=N/n2nnnc2N)c1OCC#N | i | i | i | 13.3 | i
O=C(/C=C/c1ccccc1)Nc1cccc(C(=O)NCCCc2ccccc2)c1 | i | i | i | 27 | i
COc1cc(C(=O)Nc2sc(C)c(C)c2C(=O)O)cc(OC)c1OC | i | i | i | 15.5 | i
COC(=O)[C@]12C[C@H](CC(=O)N3CCCC3)C(=O)N(Cc3ccc(Cl)cc3Cl)C1=C[C@H](C(C)C)O[C@@H]2C1CC1 | i | i | i | nt | nt
CC(C)C(c1nnnn1Cc1ccc2c(c1)OCO2)N1CCN(c2ccccc2)CC1 (configuration not stated) | i | i | i | 13 | i
SMILES | ADAM10 inh | ADAM17 inh | sPLA2-III inh | GRIN3A LBD mod | FAS TE block
CSc1nc2c(=O)[nH]cnc2s1 | i | i | i | nt | nt
O=C(Nc1nc2ccc(F)cc2s1)c1ccc(N2CCCC2=O)cc1 | i | i | i | 11 | i
O=C(O)c1cccc2c1C(=O)c1ccc(-c3ccc(F)cc3OCc3ccccc3)cc1S2(=O)=O | nt | nt | nt | 12.9 | i
COc1ccccc1-n1c(SCC(=O)NC2CCS(=O)(=O)C2)nc2cc([N+](=O)[O-])ccc21 (configuration not stated) | i | i | i | i | i
O=C(O)CCC(=O)Nc1cccc(-c2csc(-c3ccccc3)n2)c1 | i | i | i | i | i
CCOC(=O)[C@@]12CN(C(=O)OC(C)(C)C)CC=C1N(Cc1ccc(OC)cc1)C(=O)[C@H]2CC(=O)NCc1cccs1 | i | i | i | nt | nt
COC(=O)[C@]12C[C@H](CC(=O)NCc3ccc(OC)c(OC)c3)C(=O)N(CCc3ccc(OC)c(OC)c3)C1=C[C@H](COCc1ccccc1)O[C@@H]2C | i | i | i | nt | nt
